Experimental data reported in PubChem BioAssay (NCATS).
Where “and” joins values, the source holds several entries; their conditions need not be identical. Identical values can stand only once. Records with an inconclusive call do not appear. Where a call stands in place of a potency, no number is given. Calls of active or inactive are those of the source. Calls come from the whole dose curve; as a rule, active = well fitted curve in the direction sought with a large enough effect; inconclusive = small, poorly fitted or top-dose-only effect, or another doubt; inactive = no such curve, though single readings can be large; an effect the other way counts as inactive or inconclusive.

Tests used:
[1] = qHTS of pediatric cancer cell lines to identify multiple opportunities for drug repurposing: Primary screen for Rh30 cells (AID 1347107); conditions: Rh30 rhabdomyosarcoma viability, CellTiter-Glo luminescence, 48 h; series mostly up to 46 µM; note: nearly all actives have a fitted effect of over 75% in size
Outline: (§1)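 Cells (500-1,000/well) rested 5 h, then received compounds for 48 h; metabolically active cells were measured by CellTiter-Glo luminescence. Final concentrations spanned up to 46 µM (MIPE, 11-point) or 0.59 nM-46 µM (NPC, 8-point) in primary screens, 11-point in follow-ups.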

[2] = qHTS of pediatric cancer cell lines to identify multiple opportunities for drug repurposing: Primary screen for Rh41 cells (AID 1347108); conditions: Rh41 rhabdomyosarcoma viability, CellTiter-Glo luminescence, 48 h; series mostly up to 46 µM; note: nearly all actives have a fitted effect of over 70% in size; note: potency is the fitted concentration of half-maximal effect
Outline: (§2)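 500-1,000 cells/well; 5 h pre-incubation 37 °C/5% CO2; compound pinned; 48 h; CellTiter-Glo, 15 min RT; luminescence. MIPE 11-pt from 0.78 nM, NPC 8-pt from 0.59 nM final. Bortezomib 2.3 µM final as positive control.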

[3] = qHTS of pediatric cancer cell lines to identify multiple opportunities for drug repurposing: Confirmatory screen for NB1643 cells (AID 1347109); conditions: NB1643 neuroblastoma cell viability; series mostly up to 45.9 µM; note: nearly all actives have a fitted effect of over 45% in size; note: potency is the fitted concentration of half-maximal effect
Outline: as §1

[4] = qHTS of pediatric cancer cell lines to identify multiple opportunities for drug repurposing: Confirmatory screen for SK-N-MC cells (AID 1347111); conditions: SK-N-MC cell viability; series mostly up to 45.9 µM;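 note: cells exposed to compound for 48 h before the readout; nearly all actives have a fitted effect of over 70% in size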; note: potency is the fitted concentration of half-maximal effect
Outline: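 Seed 500-1,000 cells/well; rest 5 h at 37 degrees C. Pin-transfer compounds, 11-point titration. Incubate 48 h. Add CellTiter-Glo, 15 min RT, read luminescence.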

[5] = qHTS of pediatric cancer cell lines to identify multiple opportunities for drug repurposing: Primary screen for OHS-50 cells (AID 1347103); conditions: OHS-50 osteosarcoma viability, CellTiter-Glo luminescence, 48 h; series mostly up to 57.3 µM; note: nearly all actives have a fitted effect of over 40% in size; note: potency is the fitted concentration of half-maximal effect
Outline: as §1

[6] = qHTS of pediatric cancer cell lines to identify multiple opportunities for drug repurposing: Primary screen for MG 63 (6-TG R) cells (AID 1347105); conditions: MG 63 (6-TG R) viability, CellTiter-Glo, 48 h; series mostly up to 46 µM; note: nearly all actives have a fitted effect of over 50% in size; note: potency is the fitted concentration of half-maximal effect
Outline: as §2

[7] = qHTS of pediatric cancer cell lines to identify multiple opportunities for drug repurposing: Primary screen for control Hh wild type fibroblast cells (AID 1347106); conditions: Hh wild-type fibroblast viability, CellTiter-Glo luminescence, 48 h; series mostly up to 46 µM;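 note: a drop in luminescence marks cytotoxicity and a rise apparent proliferation; nearly all actives have a fitted effect of over 55% in size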
Outline: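 Cells (500-1,000/well) in growth media were settled 5 h at 37 degrees C, then given compounds for 48 h. Viability was read as CellTiter-Glo luminescence. Primary runs used MIPE at 11 points (0.78 nM-46 µM) and NPC at 8 points (0.59 nM-46 µM); follow-ups used 11 points.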

[8] = qHTS of pediatric cancer cell lines to identify multiple opportunities for drug repurposing: Primary screen for RD cells (AID 1347104); conditions: RD rhabdomyosarcoma viability, CellTiter-Glo luminescence, 48 h; series mostly up to 46 µM; note: nearly all actives have a fitted effect of over 55% in size; note: potency is the fitted concentration of half-maximal effect
Outline: as §2

[9] = qHTS of pediatric cancer cell lines to identify multiple opportunities for drug repurposing: Confirmatory screen for A673 cells (AID 1347110); conditions: A673 Ewing sarcoma cell viability; series mostly up to 45.9 µM;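 note: cells exposed to compound for 48 h before the viability read; nearly all actives have a fitted effect of over 65% in size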
Outline: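 Cells plated at 500-1,000/well were treated five hours later with multi-point dilutions up to 46 µM final. After two days, CellTiter-Glo was added and luminescence read.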

## CNS(=O)(=O)CCc1ccc2[nH]cc(C3CCN(C)CC3)c2c1
[1]
  Potency: inactive
[2]
  Potency: inactive
[3]
  Potency: inactive
[4]
  Potency: 4.14 µM (active)

## COc1cc(NS(=O)(=O)c2ccc(N)cc2)nc(OC)n1
[5]
  Potency: inactive
[6]
  Potency: inactive
[7]
  Potency: inactive
[1]
  Potency: inactive
[2]
  Potency: inactive

## CNC(=O)c1cc(Oc2ccc(NC(=O)Nc3ccc(Cl)c(C(F)(F)F)c3)cc2)ccn1
[5]
  Potency: 15.3 µM (active) and 15.5 µM (active)
[7]
  Potency: inactive
[2]
  Potency: 18.7 µM (active)
[3]
  Potency: 20.8 µM (active)

## Cc1c(-c2ccc(O)cc2)n(Cc2ccc(OCCN3CCCCCC3)cc2)c2ccc(O)cc12
[8]
  Potency: inactive
[7]
  Potency: inactive
[1]
  Potency: inactive
[2]
  Potency: inactive

## COc1ccc(C(=O)CC(=O)c2ccc(C(C)(C)C)cc2)cc1
[5]
  Potency: inactive
[6]
  Potency: inactive
[7]
  Potency: inactive
[1]
  Potency: inactive
[3]
  Potency: inactive
[4]
  Potency: 26.1 µM (active)

## CC[C@H](C)C(=O)O[C@H]1C[C@@H](C)C=C2C=C[C@H](C)[C@H](CC[C@@H]3C[C@@H](O)CC(=O)O3)[C@H]21
[5]
  Potency: 6.92 µM (active) and 9.68 µM (active)
[6]
  Potency: 4.22 µM (active) and 4.69 µM (active)

## CNCC[C@H](Oc1cccc2ccccc12)c1cccs1
[5]
  Potency: 15.5 µM (active)
[1]
  Potency: inactive
[3]
  Potency: inactive
[4]
  Potency: 6.57 µM (active)

## COC(=O)Nc1nc2ccc(S(=O)c3ccccc3)cc2[nH]1 (stereo not drawn)
[5]
  Potency: 1.1 µM (active) and 24.3 µM (active)
[6]
  Potency: 668 nM (active) and 14.8 µM (active)
[7]
  Potency: inactive
[1]
  Potency: inactive
[3]
  Potency: 1.85 µM (active)
[4]
  Potency: 1.47 µM (active)

## NC(N)=NC(N)=NCCc1ccccc1
[5]
  Potency: 11 µM (active) and 3.85 µM (active)
[6]
  Potency: inactive
[1]
  Potency: inactive

## O=C(NCC1CN(c2ccc(N3CCOCC3=O)cc2)C(=O)O1)c1ccc(Cl)s1 (stereo not drawn)
[5]
  Potency: inactive
[6]
  Potency: inactive
[1]
  Potency: inactive
[2]
  Potency: inactive
[4]
  Potency: 2.93 µM (active)

## CCn1cc(C(=O)O)c(=O)c2cc(F)c(N3CCN(C)CC3)cc21
[5]
  Potency: inactive
[6]
  Potency: inactive
[7]
  Potency: inactive
[1]
  Potency: inactive
[2]
  Potency: inactive

## O[C@@H](CNC[C@H](O)[C@H]1CCc2cc(F)ccc2O1)[C@@H]1CCc2cc(F)ccc2O1
[5]
  Potency: 24.3 µM (active) and 27.6 µM (active)
[8]
  Potency: 33.2 µM (active)
[7]
  Potency: inactive
[1]
  Potency: inactive

## O=C(O)c1ccc(-n2nc(-c3ccccc3O)nc2-c2ccccc2O)cc1
[5]
  Potency: 21.7 µM (active)
[6]
  Potency: inactive
[7]
  Potency: inactive
[1]
  Potency: inactive

## N=C(N)c1ccc(OCCCCCOc2ccc(C(=N)N)cc2)cc1
[8]
  Potency: 18.7 µM (active)
[6]
  Potency: inactive
[7]
  Potency: inactive
[1]
  Potency: inactive

## OC(Cn1cncn1)(Cn1cncn1)c1ccc(F)cc1F
[5]
  Potency: inactive
[6]
  Potency: inactive
[7]
  Potency: inactive
[1]
  Potency: inactive
[2]
  Potency: inactive

## COc1cc2c(Nc3ccc(Br)cc3F)ncnc2cc1OCC1CCN(C)CC1
[7]
  Potency: inactive
[1]
  Potency: inactive
[3]
  Potency: inactive
[4]
  Potency: inactive

## NS(=O)(=O)c1cc2c(cc1Cl)NC(C(Cl)Cl)NS2(=O)=O (stereo not drawn)
[5]
  Potency: inactive
[6]
  Potency: inactive
[7]
  Potency: inactive
[1]
  Potency: inactive
[2]
  Potency: inactive

## CCc1cc(C(N)=S)ccn1
[5]
  Potency: inactive
[6]
  Potency: inactive
[1]
  Potency: inactive
[2]
  Potency: inactive

## Cc1nnc(NS(=O)(=O)c2ccc(N)cc2)s1
[7]
  Potency: inactive
[1]
  Potency: inactive

## COc1cc2ncnc(Nc3cccc(Cl)c3)c2cc1OC
[5]
  Potency: 24.3 µM (active)
[7]
  Potency: inactive
[1]
  Potency: inactive

## Nc1nc(F)nc2c1ncn2[C@@H]1O[C@H](CO)[C@@H](O)[C@@H]1O
[5]
  Potency: 55 nM (active) and 485 nM (active)
[6]
  Potency: 42.2 nM (active) and 590 nM (active)
[7]
  Potency: inactive
[1]
  Potency: inactive
[2]
  Potency: 1.48 µM (active)
[3]
  Potency: 0.465 µM (active)
[4]
  Potency: 0.465 µM (active)

## CC(C)OC(=O)C(C(=O)OC(C)C)=C1SC=CS1
[8]
  Potency: inactive
[6]
  Potency: inactive
[7]
  Potency: inactive
[1]
  Potency: inactive
[2]
  Potency: inactive

## CCCc1nc(C)c2c(=O)[nH]c(-c3cc(S(=O)(=O)N4CCN(CC)CC4)ccc3OCC)nn12
[7]
  Potency: inactive
[2]
  Potency: 14.8 µM (active)

## CC(=O)[C@H]1CC[C@H]2[C@@H]3CCC4=CC(=O)CC[C@]4(C)[C@H]3CC[C@]12C
[5]
  Potency: 19.3 µM (active)
[6]
  Potency: 11.8 µM (active)
[7]
  Potency: inactive

## COC(=O)Nc1nc2ccc(Sc3ccccc3)cc2[nH]1
[5]
  Potency: 1.23 µM (active) and 3.06 µM (active)
[6]
  Potency: 668 nM (active) and 1.18 µM (active)
[7]
  Potency: inactive
[1]
  Potency: inactive
[4]
  Potency: 1.04 µM (active)

## CCCCOc1ccc(CC(=O)NO)cc1
[6]
  Potency: inactive
[7]
  Potency: inactive
[1]
  Potency: inactive
[3]
  Potency: inactive
[9]
  Potency: inactive
[4]
  Potency: inactive

## CCOC(=O)[C@H](CCc1ccccc1)N[C@H]1CCc2ccccc2N(CC(=O)O)C1=O
[5]
  Potency: 24.3 µM (active)
[8]
  Potency: 26.4 µM (active)
[7]
  Potency: inactive

## CCc1c2c(nc3ccc(OC(=O)N4CCC(N5CCCCC5)CC4)cc13)-c1cc3c(c(=O)n1C2)COC(=O)[C@]3(O)CC
[5]
  Potency: 0.769 µM (active)
[6]
  Potency: 21.1 µM (active) and 1.48 µM (active)
[3]
  Potency: 2.61 µM (active)
[4]
  Potency: 0.737 µM (active)
